We go through 20 compounds from PubChem BioAssay.

Where “and” joins values, the source holds several entries; their conditions need not be identical. Equal values may be shown once. Calls of active or inactive are those of the source.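 Rule for the calls, unless noted: active = inhibition at or above 50% relative to wild type and mutant plate controls; inactive = inhibition below 50%.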

The nature of experiment [1]: inhibitors of mutant huntingtin aggregation, primary screen, imaging, exon1htt(103Q)mCFP cells, high-content imaging (AID 483;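 active = visual image review flags a hit and inhibition of aggregation exceeds 20%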;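 note: compound exposure lasted 3 days before fixation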;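 for nuclei count: percent of the per-plate median nuclei count of sample wells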). The following applies: exon1htt(103Q)mCFP cell line, aggregate imaging, at 2 µM; inhibition of aggregation: stronger effect = higher value; nuclei count: measured here: cell count, toxicity.
Experiment [2] is described as follows: inhibitors of E-selectin induction by TNFa, primary screen, imaging, HUVEC, immunofluorescence, MLSMR starter and 10KST1 sets (AID 487;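 active = visually confirmed hit in the image check and inhibition above 20%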;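 for inhibition: signal is fraction of cell area covered by stained E-selectin grains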;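 for nuclei count: 100% = median nuclei count of all wells on the same plate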). Conditions: HUVEC TNFalpha-induced E-selectin immunofluorescence imaging, at 2 µM; inhibition: stronger effect = higher value; nuclei count: measured here: cell number, toxicity.
A short description of experiment [3]: DUSP6 inhibitors restoring Erk phosphorylation by chemical complementation, primary imaging in DUSP6-transfected HeLa (AID 609;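 active = compounds giving at least 50% inhibition in the cell-based MKP-3 phosphatase rescue imaging test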;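 for inhibition: phospho-Erk level distribution per well compared with pooled transfected vehicle control wells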). Conditions: HeLa MKP-3 transfected, phospho-Erk imaging KS statistic, at 10 µM.
Experiment [4] addresses Dual specificity protein phosphatase 6 (Homo sapiens) (UniProt Q16828). Described as above. Conditions: HeLa MKP-3 transfected, phospho-Erk imaging KS statistic, at 10 µM, stronger effect = higher value.
The target in experiment [5] is Voltage-gated potassium channel subunit beta-2 (Rattus norvegicus) (UniProt P62483). The experiment is described as follows: KvBeta enzyme negative modulators, primary screen, biochemical, NADPH fluorescence (AID 622;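 active = fluorescence slope higher than the sample average by over 3 SD, cut at about -0.22 in these data, passing the limit was not always enough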;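 note: slope of raw intensity against log time taken from 70 to 1610 s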). The following applies: recombinant KvBeta, 4-cyanobenzaldehyde reduction, at 10 µM, stronger effect = higher value.
The target is the same in experiment [6]. The experiment is described as follows: KvBeta positive modulators, primary screen, biochemical, NADPH fluorescence (AID 623;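 active = NADPH fluorescence slope more negative than the mean of all samples by about 3 SD, 99.7% confidence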;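 note: fluorescence intensity change per second fitted from 20 to 320 s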). The following applies: Recombinant KvBeta, NADPH fluorescence decrease slope, 10 min; at 10 µM; stronger effect = lower value.
Experiment [7] deals with Alpha-2C adrenergic receptor (Homo sapiens) (UniProt P18825). Put plainly: modulators of alpha2C/GIRK thallium flux, primary screen, cell-based, HEK293 alpha2C/GIRK1/2 (AID 624;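 active = fluorescence slope after compound addition differing from the mean of all screened samples at 99.7% confidence, in either direction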;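 note: slope of fluorescence ratio to pre-addition baseline per second over 15 to 24 s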). The following applies: thallium flux BTC fluorescence, at 10 µM, actives lie on both sides.
Experiment [8] is described as follows: inhibitors of Chlamydomonas gravitaxis, primary screen, whole organism, Chlamydomonas reinhardtii, WT vs cilia-less mutant, absorbance, 96-well (AID 463189).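 Note: 0% = wild type cc124 cells in DMSO and 100% = ciliumless bld1 mutant cells.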 The following applies: OD600 absorbance, 2 days, at 10 µM, stronger effect = higher value.
The nature of experiment [9]: inhibitors of Sendai virus-induced IRF3 signaling, primary screen, TLR/RLR signaling modifier project, cell-based, Sendai virus stimulus, luciferase, 10K MLSCN set (AID 602276;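 active = inhibition at or above 50% at 10 µM; inactive = inhibition below 50%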;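 note: firefly luciferase from ISG56 promoter only with Renilla not read in this screen; 0% = Sendai virus plus DMSO and 100% = medium plus DMSO without virus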). The following applies: HEK293 RL24 IRF3 luciferase reporter, at 10 µM, stronger effect = higher value. In general terms: In a reporter assay the amount or activity of a reporter protein is the signal.
A short description of experiment [10]: inhibitors of poly I:C-induced TLR3 signaling, primary screen, cell-based, poly I:C stimulus, luciferase, 10K MLSCN set (AID 602277;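 active = inhibition of the reporter signal at or above 50%; inactive = inhibition below 50%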). The following applies: HEK293-TLR3 RL24 IRF3 luciferase reporter, at 10 µM, stronger effect = higher value.
Experiment [11] can be described thus: inhibitors of larval lipid processing in zebrafish, primary screen, whole organism, PED6 fluorescence, gall bladder and intestine (AID 686;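 active = a full or partial loss of lipid-probe fluorescence in the fish gall bladder, intestine or both, judged by eye; inactive = no fluorescence loss, or compound toxic to the fish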;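 note: larvae 5 to 7 days old with five fish per well; signal comes from phospholipase A2 cleavage of quenched PED6 carried via bile; overnight exposure to compound and PED6 before scoring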). The following applies: Zebrafish larvae PED6 lipid processing, fluorescence scoring.
Experiment [12] has as its target Muscarinic acetylcholine receptor M4 (Homo sapiens) (UniProt P08173). Put plainly: compounds altering M4/GIRK thallium flux, either direction, primary screen, M4 allosteric agonist project, cell-based, HEK293 M4/GIRK, BTC-AM (AID 625;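 active = fluorescence slope after compound addition differing from the mean of all tested samples at 99.7% confidence, mostly higher but some lower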;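 note: thallium influx through GIRK channels coupled to M4 in HEK293 cells with BTC-AM dye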). Conditions: at 10 µM, actives lie on both sides.
[13] abbreviates: measured here: cell density z-score.
Setting [14] is: measured here: nuclear c-Myc green intensity z-score.
The mark [15] stands for this setting: measured here: nuclear pErk red intensity z-score, stronger effect = higher value.

Chain of Dual specificity protein phosphatase 6 (Homo sapiens) (Q16828 whole entry, looked up): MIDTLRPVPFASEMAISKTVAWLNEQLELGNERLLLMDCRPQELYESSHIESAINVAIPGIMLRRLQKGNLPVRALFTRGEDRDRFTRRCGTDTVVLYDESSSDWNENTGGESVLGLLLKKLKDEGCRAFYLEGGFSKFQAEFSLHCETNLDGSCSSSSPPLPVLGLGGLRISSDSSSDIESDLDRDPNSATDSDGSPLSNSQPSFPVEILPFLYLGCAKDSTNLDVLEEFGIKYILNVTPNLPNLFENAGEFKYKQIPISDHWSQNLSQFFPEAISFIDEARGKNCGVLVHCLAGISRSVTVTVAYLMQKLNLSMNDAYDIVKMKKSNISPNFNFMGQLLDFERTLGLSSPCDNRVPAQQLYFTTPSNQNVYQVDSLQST
Chain of Alpha-2C adrenergic receptor (Homo sapiens) (P18825 whole entry, looked up): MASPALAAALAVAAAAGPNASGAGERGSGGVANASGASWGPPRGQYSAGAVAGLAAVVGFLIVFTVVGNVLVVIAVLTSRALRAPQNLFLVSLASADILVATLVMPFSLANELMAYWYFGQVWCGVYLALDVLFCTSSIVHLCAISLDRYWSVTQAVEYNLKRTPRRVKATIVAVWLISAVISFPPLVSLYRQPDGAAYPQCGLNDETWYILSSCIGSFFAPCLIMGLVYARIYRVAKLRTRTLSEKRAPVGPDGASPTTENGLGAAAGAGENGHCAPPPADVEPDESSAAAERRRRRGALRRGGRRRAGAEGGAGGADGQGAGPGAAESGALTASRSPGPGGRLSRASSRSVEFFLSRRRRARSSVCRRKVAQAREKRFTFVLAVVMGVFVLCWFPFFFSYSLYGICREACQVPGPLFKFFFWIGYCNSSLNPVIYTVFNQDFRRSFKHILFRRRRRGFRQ
Chain of Voltage-gated potassium channel subunit beta-2 (Rattus norvegicus) (P62483 whole entry, looked up): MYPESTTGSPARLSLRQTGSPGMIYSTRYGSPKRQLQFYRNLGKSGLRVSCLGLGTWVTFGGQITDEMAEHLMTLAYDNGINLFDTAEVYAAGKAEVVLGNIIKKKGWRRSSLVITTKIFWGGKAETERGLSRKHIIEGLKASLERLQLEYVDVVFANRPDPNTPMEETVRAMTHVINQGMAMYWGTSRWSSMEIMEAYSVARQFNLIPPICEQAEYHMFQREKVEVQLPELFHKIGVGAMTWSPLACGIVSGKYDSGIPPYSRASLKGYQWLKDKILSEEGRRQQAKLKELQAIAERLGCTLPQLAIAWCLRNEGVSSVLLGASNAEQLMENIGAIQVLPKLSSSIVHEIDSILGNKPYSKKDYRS
Chain of Muscarinic acetylcholine receptor M4 (Homo sapiens) (P08173 whole entry, looked up): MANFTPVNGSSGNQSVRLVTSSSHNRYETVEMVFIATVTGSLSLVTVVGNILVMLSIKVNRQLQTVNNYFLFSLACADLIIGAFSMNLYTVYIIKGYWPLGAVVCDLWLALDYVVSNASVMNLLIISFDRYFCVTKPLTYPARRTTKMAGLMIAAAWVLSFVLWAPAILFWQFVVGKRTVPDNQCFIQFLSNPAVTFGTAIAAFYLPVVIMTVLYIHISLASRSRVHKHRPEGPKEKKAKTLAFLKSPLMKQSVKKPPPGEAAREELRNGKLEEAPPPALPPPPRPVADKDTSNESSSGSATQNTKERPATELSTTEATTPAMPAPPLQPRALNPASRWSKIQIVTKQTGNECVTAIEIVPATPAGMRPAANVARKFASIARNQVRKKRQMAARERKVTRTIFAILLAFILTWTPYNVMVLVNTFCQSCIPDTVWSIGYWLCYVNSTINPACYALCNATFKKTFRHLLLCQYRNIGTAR

What is called inhibition is the drop in the measured response relative to a control, in per cent. Turning to `O=c1[nH]c2ccccc2n1CCCN1CCC(n2c(=O)[nH]c3cc(Cl)ccc32)CC1`, in experiment [1], the inhibition of aggregation is 13.3% (inactive). The nuclei count in experiment [1] was 79.8%; in experiment [2], 120%. In addition, the inhibition in experiment [2] was -81.4% (inactive); in [4], 12.4% (inactive); in experiment [8], 2.96% (inactive) and 11.3% (inactive); in experiment [9], 7.67% (inactive); in [10] it was 18.2% (inactive). For the same compound, the z-score in experiment [3] (setting [13]) is -1.29; in experiment [3] (setting [14]), 0.926; in experiment [3] (setting [15]), 0.563. Also, the fluorescence slope in experiment [5] is -0.455 (inactive). Besides, in experiment [6], the NADPH fluorescence slope was -4.5e-05 (inactive). Moreover, the slope in experiment [7] is 0.00301 (inactive).

For `CN1CCC23CCCC[C@H]2C1Cc1ccc(O)cc13` (stereo partly specified), the inhibition in [8] is -3.02% (inactive).

Take `O=C(O)c1cc[c]([Hg][Cl])cc1`: the inhibition in [8] was 9.04% (inactive).

As for `NNC(=O)c1ccc(O)cc1`, the inhibition in experiment [8] is -10.7% (inactive).

Regarding `CCCC(C)(COC(N)=O)COC(=O)NC(C)C` (stereo unspecified), in [1], the inhibition of aggregation was 18.2% (inactive). Also, the nuclei count in [1] worked out at 100%; in experiment [2], 106%. The inhibition in experiment [2] is 0.8% (inactive); in [4], -0.493% (inactive); in [8] it was -1.2% (inactive) and -10.3% (inactive); in [9], 3.15% (inactive); in [10] it was 14.5% (inactive). In addition, the z-score was -1.69 in experiment [3] (setting [13]), 0.189 in experiment [3] (setting [14]) and -1.67 in experiment [3] (setting [15]). The fluorescence slope in [5] is -0.459 (inactive). Also, the NADPH fluorescence slope in experiment [6] is 1.2e-05 (inactive). Moreover, the slope in experiment [7] was 0.0053 (inactive). Further, the compound was called inactive in experiment [11].

Take `NCc1cc(=O)[nH]o1`: the inhibition in experiment [8] was 5.71% (inactive).

Take `C[N+]1(C)C2CCC1CC(OC(=O)C(CO)c1ccccc1)C2` (stereo unspecified): in experiment [8], the inhibition is -0.808% (inactive) and 1.27% (inactive).

On to `NC(Cc1ccc(N(CCCl)CCCl)cc1)C(=O)O` (stereo unspecified), for which the inhibition in experiment [8] is 3.86% (inactive).

For the compound `N#CC(C#N)=Cc1ccc([N+](=O)[O-])c(O)c1`, in experiment [8], the inhibition was 2.16% (inactive).

Turning to `O=[N+]([O-])c1ccc(O[C@@H]2O[C@H](CO)[C@@H](O)[C@H](O)[C@H]2F)c([N+](=O)[O-])c1`, the inhibition in experiment [8] was 3.53% (inactive).

On to `C#CCN(C)[C@@H](C)Cc1ccccc1`, for which the inhibition in experiment [8] was 7.92% (inactive).

Turning to `c1ccc2c(c1)OCC(C1=NCCN1)O2` (stereo unspecified), the inhibition of aggregation in [1] is 2.2% (inactive). Moreover, the values for the nuclei count in experiment [1] and in experiment [2] were 109% and 128%, respectively. Moreover, the inhibition in [2] was -66.1% (inactive); in experiment [4], 27.9% (inactive); in experiment [8] it was -4.66% (inactive) and 22.4% (inactive); in [9], -8.86% (inactive); in [10], 10.1% (inactive). Further, the z-score in experiment [3] (setting [13]) is 0.816; in [3] (setting [14]) it was -0.0814; in experiment [3] (setting [15]), 0.589. The fluorescence slope in [5] was 0.111 (active). The NADPH fluorescence slope in experiment [6] was -0.000173 (inactive). Also, in experiment [7], the slope is 0.0054 (inactive). Besides, the compound was called inactive in [11].

Regarding `O=C(COc1ccc2ccccc2c1)N1CCN(C2CCN(Cc3ccccc3)CC2)CC1`, the inhibition of aggregation in experiment [1] was 2.5% (inactive). Besides, the nuclei count in experiment [1] amounted to 75.6%; in experiment [2], 138%. Further, the inhibition is -123% (inactive) in experiment [2]; 1.04% (inactive) in experiment [4]; 64.5% (active) in experiment [8]; 8.43% (inactive) in experiment [9]; -13.3% (inactive) in experiment [10]. In addition, the z-score in experiment [3] (setting [13]) is 0.592; in experiment [3] (setting [14]), -1.17; in experiment [3] (setting [15]) it was 0.865. Further, the fluorescence slope in experiment [5] is -0.309 (inactive). Besides, the NADPH fluorescence slope in experiment [6] was 1.5e-05 (inactive). In addition, the slope in [7] is 0.00353 (inactive). The outcome in experiment [11] was inactive.

Consider `CCn1cnc2c(Nc3cccc(Cl)c3)nc(N[C@@H]3CCCC[C@@H]3N)nc21`, for which the inhibition in [8] is 4.56% (inactive).

As for `C=CCN1CCC2(C)c3cc(O)ccc3CC1C2C` (stereo unspecified), the inhibition in experiment [8] is 0.366% (inactive).

For the compound `C[C@]12CCC(=O)C=C1CC[C@@H]1[C@@H]2CC[C@]2(C)C(=O)CC[C@@H]12`, the inhibition of aggregation in experiment [1] is 16.3% (inactive). The values for the nuclei count in experiment [1] and in experiment [2] were 88.1% and 117%, respectively. In addition, the inhibition is -105% (inactive) in experiment [2]; 11.3% (inactive) in experiment [4]; 3.25% (inactive) and 26.7% (inactive) in experiment [8]; 5% (inactive) in experiment [9]; 31.7% (inactive) in [10]. Besides, the values for the z-score in [3] (setting [13]), in experiment [3] (setting [14]) and in [3] (setting [15]) were -1.04, -1.5 and 2.67, respectively. In experiment [5], the fluorescence slope is -0.41 (inactive). Besides, in experiment [6], the NADPH fluorescence slope is 2.5e-05 (inactive). For the same compound, the slope in experiment [7] was 0.00365 (inactive). Moreover, the outcome in [11] was inactive.

Consider `O=C1CC[C@@]2(O)[C@H]3Cc4ccc(O)c5c4[C@@]2(CCN3CC2CC2)[C@H]1O5`, for which the inhibition in experiment [2] was -64.2% (inactive); in experiment [4] it was 11.3% (inactive); in [8], 17.1% (inactive); in experiment [9], 10.3% (inactive); in [10], 48.8% (inactive). This compound also registered a nuclei count in [2] of 120%. Besides, the z-score in experiment [3] (setting [13]) worked out at 1.03; in [3] (setting [14]), 0.419; in experiment [3] (setting [15]), 0.423. Moreover, in experiment [5], the fluorescence slope is -0.463 (inactive). Moreover, the NADPH fluorescence slope in experiment [6] is -9.1e-06 (inactive). Further, the slope in experiment [7] is 0.0048 (inactive). Moreover, the outcome in [11] was inactive.

With `COc1ccc2c(c1)c(C(=O)O)c(C)n2CC(C)C`, the inhibition is 37.7% (inactive) in [2], -2.07% (inactive) in [4] and 36.3% (inactive) in [8]. The nuclei count in experiment [2] is 86.4%. Besides, the z-score in [3] (setting [13]) was -0.228; in [3] (setting [14]) it was -1.03; in experiment [3] (setting [15]), 0.232. In addition, the fluorescence slope was -0.462 (inactive) in [5] and 0.00491 (inactive) in experiment [12]. Further, the NADPH fluorescence slope in [6] is -3.5e-05 (inactive). For the same compound, the result in [11] was inactive.

With `CC(=O)NBr`, the inhibition in [8] is 10% (inactive).

In the case of `CN1CC[C@@]2(C)c3cc(O)ccc3N(C)C12` (stereo partly specified), in experiment [8], the inhibition was -1.8% (inactive).
